# Experimental data published in ChEMBL document CHEMBL2218924, “A broad activity screen in support of a chemogenomic map for kinase signalling research and drug discovery” (Biochem J, 2013).
# Molecular target: Mitogen-activated protein kinase 10 (Homo sapiens) (UniProt P53779)
# Conditions: at 1 µM
# Mitogen-activated protein kinase 10 (Homo sapiens), sequence (P53779 whole entry): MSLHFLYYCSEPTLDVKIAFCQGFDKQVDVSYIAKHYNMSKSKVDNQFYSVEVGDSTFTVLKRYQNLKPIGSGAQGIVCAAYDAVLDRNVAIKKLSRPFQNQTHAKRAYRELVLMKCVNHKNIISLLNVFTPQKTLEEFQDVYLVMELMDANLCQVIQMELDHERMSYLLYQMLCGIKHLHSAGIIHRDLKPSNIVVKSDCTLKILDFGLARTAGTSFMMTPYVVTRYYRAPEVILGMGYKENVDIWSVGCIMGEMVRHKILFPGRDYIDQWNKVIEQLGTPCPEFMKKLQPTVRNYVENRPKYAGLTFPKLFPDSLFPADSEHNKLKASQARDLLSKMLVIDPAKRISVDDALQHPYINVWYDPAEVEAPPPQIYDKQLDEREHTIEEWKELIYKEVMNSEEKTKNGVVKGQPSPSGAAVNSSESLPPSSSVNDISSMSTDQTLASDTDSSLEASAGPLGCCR
row,SMILES,residual activity
1,Cn1cc(/C=C2\C(=O)Nc3ccc(S(N)(=O)=O)cc32)c2ccccc21,58%
2,COc1cc2ncnc(Nc3ccc(Oc4ccccc4)cc3)c2cc1OC,83%
3,O=c1cc(-c2cccc3c2Sc2ccccc2S3)oc(N2CCOCC2)c1,91%
4,Oc1ccc(-c2nc(-c3ccc(F)cc3)c(-c3ccncc3)[nH]2)cc1,10%
5,O=C1c2ccccc2-[n+]2ccc3c([nH]c4ccccc43)c21,71%
6,Nc1nc(Nc2ccc(S(N)(=O)=O)cc2)nn1C(=S)Nc1c(F)cccc1F,35%
7,N#C/C(=C(\N)Sc1ccc(N)cc1)c1ccccc1C(F)(F)F,114%
8,CN(C)CCCn1cc(C2=C(c3c[nH]c4ccccc34)C(=O)NC2=O)c2ccccc21,117%
9,c1ccc(-c2n[nH]cc2-c2ccnc3ccccc23)nc1,79%
10,CC(=O)c1ccc(N2CCOCC2)cc1O,88%
11,CO[C@@H]1[C@H](N(C)C(=O)c2ccccc2)C[C@H]2O[C@]1(C)n1c3ccccc3c3c4c(c5c6ccccc6n2c5c31)C(=O)NC4,50%
12,N#CC(C#N)=C(N)/C(C#N)=C/c1ccc(O)cc1,96%
13,O=C(Nc1cccc(Nc2nccc(Nc3cccc(C(F)(F)F)c3)n2)c1)C1CC1,51%
14,CC(=O)O/N=C1\C(=C2\C(=O)Nc3cc(Br)ccc32)Nc2ccccc21,77%
15,Cn1cnc2cc3c(Nc4cccc(Br)c4)ncnc3cc21,54%
16,CCC(=O)Nc1ccc2ncnc(Nc3cccc(Br)c3)c2c1,72%

row,SMILES,residual activity
1,O=c1c2ccccc2[nH]c(=S)n1CCN1CCC(=C(c2ccc(F)cc2)c2ccc(F)cc2)CC1,98%
2,CC[n+]1c(/C=C/N(C)c2ccccc2)n(-c2ccccc2)c2ccc(-c3nc4ccccc4s3)cc21,91%
3,O=Nc1c(-c2c(O)[nH]c3ccccc23)[nH]c2ccccc12,7%
4,CC#CC(=O)Nc1cc2c(Nc3ccc(F)c(Cl)c3)ncnc2cn1,76%
5,O=[N+]([O-])c1ccc(-c2nc(-c3ccc(F)cc3)c(-c3ccncc3)[nH]2)cc1,8%
6,Cc1cc2ncc(-c3ccccc3)nc2cc1C,108%
7,O=C(O)c1ccc2c3c1cccc3c(=O)n1c3ccccc3nc21,78%
8,Cc1cccc(-c2[nH]c(C(C)(C)C)nc2-c2ccc3c(c2)OCO3)n1,90%
9,CCN(CC)C(=O)c1ccc(Nc2nc(OCC3CCCCC3)c3nc[nH]c3n2)cc1,5%
10,N#CCCc1ccc2c(c1)-c1[nH]c3ccc([N+](=O)[O-])cc3c1CC(=O)N2,67%
11,Cc1cc(Nc2nc(-c3ccccc3)nc3ccccc23)n[nH]1,51%
12,c1ccc(-c2n[nH]c3c2oc2ccccc23)cc1,59%
13,Oc1ccc(Nc2nc(-c3ccc(Cl)cc3)cs2)cc1,108%
14,Cc1cncc2cccc(S(=O)(=O)N3CCCN(C(=O)CN)C[C@H]3C)c12,72%
15,COc1cc2ncc(-c3ccccc3)nc2cc1OC,99%
